Source: PubChem BioAssay (National Center for Advancing Translational Sciences (NCATS))
This is a sample that favours compounds with a hit; in the whole collection about 15% have one here.
12-LOX inh = Primary qHTS assay for inhibitors of human arachidonate 12S-lipoxygenase (ALOX12): Round 2; Polyunsaturated fatty acid lipoxygenase ALOX12 (Homo sapiens), P18054; purified 12hLO, xylenol orange hydroperoxide absorbance; Potency, µM (top dose mostly 108 µM), inactives show at the top dose activity change, negative = inhibition, hits mostly inhibitors; 580,000 tested, 1.1% active; AID 1671190, 2021
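Purified human 12hLO (150 nM final) in 25 mM Hepes, 0.01% Triton X-100, pH 7.0 was preincubated 15 min at room temperature with compound. Then 40 uM arachidonic acid was added, 30 min. Hydroperoxide was read by Fe-XO absorbance ratio 573/405 nm.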
ELG1 repair inh = qHTS screen for small molecules that inhibit ELG1-dependent DNA repair in human embryonic kidney (HEK293T) cells expressing luciferase-tagged ELG1 | HEK293T ELG1-luciferase reporter, luminescence, 16 h; DNA damage induced by 5-fluorouridine | AID 504467, 2011 | 330,000 tested, 2.3% active | Potency, µM (top dose mostly 46.1 µM), inactives show at the top dose activity change, negative = inhibition, actives largely listed as inhibitors; note: nearly all actives have a fitted effect of over 55% in size
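In this reporter screen, reduction of luminescence relative to DMSO vehicle indicated activity. Compounds and 5-fluorouridine were added together to 2,000 cells per well, incubated for 16 hr at 37 °C, then developed with ONE-Glo.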
DT40 TDP1 no CPT = qHTS for Inhibitors of human tyrosyl-DNA phosphodiesterase 1 (TDP1): qHTS in cells in absence of CPT; DT40 Tdp1-/- hTDP1 cells, no CPT, ATP luminescence, 48 h; Potency, µM (doses to about 46.2 µM), for the others: at the highest dose activity change, negative = growth inhibition, hits mostly inhibitors; 420,000 tested, 15% active; AID 686978, 2013; note: nearly all actives have a fitted effect of over 55% in size
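Luminescent ATP content (CellTiter-Glo) served as the growth readout. Knockout chicken DT40 cells expressing human TDP1 were exposed to compounds without camptothecin for a minimum 48 hr at 37 °C.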
VP16 counter = VP16 counterscreen qHTS for inhibitors of ROR gamma transcriptional activity | Drosophila S2 Gal4-VP16 UAS-luciferase, luminescence, 20 h | Potency, µM (top dose mostly 53.6 µM), inactives show at the highest dose activity, negative = inhibition, usual class: inhibitors | 310,000 tested, 3.5% active | AID 2546, 2010;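 note: Gal4-VP16 expression switched on by copper sulfate through the metallothionein promoter; nearly all actives have a fitted effect of over 50% in size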
RORg inh = qHTS for inhibitors of ROR gamma transcriptional activity; Nuclear receptor ROR-gamma (Mus musculus), P51450; Drosophila S2 Gal4-RORgamma UAS-luciferase reporter, 20 h; Potency, µM (top dose mostly 53.6 µM), without a hit: top-dose activity change, negative = inhibition, hits mostly inhibitors; 310,000 tested, 5.4% active; note: nearly all actives have a fitted effect of over 60% in size
Target sequence (P51450 whole entry, looked up, the tested form may be a part): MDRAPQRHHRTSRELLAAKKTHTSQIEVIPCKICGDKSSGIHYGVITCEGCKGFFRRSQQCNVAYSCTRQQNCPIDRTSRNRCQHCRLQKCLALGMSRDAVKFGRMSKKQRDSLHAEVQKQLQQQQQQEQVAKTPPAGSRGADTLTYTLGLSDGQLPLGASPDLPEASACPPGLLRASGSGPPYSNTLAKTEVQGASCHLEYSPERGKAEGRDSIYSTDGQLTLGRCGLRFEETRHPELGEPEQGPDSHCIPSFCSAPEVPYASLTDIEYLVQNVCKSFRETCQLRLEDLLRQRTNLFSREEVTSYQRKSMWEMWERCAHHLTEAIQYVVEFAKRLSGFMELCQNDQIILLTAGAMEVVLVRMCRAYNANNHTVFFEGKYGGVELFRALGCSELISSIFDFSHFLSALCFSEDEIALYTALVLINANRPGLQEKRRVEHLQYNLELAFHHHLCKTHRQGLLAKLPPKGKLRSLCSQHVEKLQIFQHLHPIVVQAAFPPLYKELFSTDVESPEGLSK
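Using a luciferase readout, inhibitors were identified by reduced reporter activity in Drosophila cells coexpressing a copper-inducible Gal4–ROR gamma fusion and UAS-driven Photinus luciferase, incubated 20 hr after 700 uM copper sulfate.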
DT40 TDP1 CPT = qHTS for Inhibitors of human tyrosyl-DNA phosphodiesterase 1 (TDP1): qHTS in cells in presence of CPT | chicken DT40 Tdp1-/-;hTDP1 cells + 20 nM CPT, ATP luminescence, 48 h | Potency, µM (top dose mostly 46.2 µM), for the others: top-dose activity change, negative = growth inhibition, most hits filed as inhibitors | 420,000 tested, 12% active | AID 686979, 2013; note: nearly all actives have a fitted effect of over 55% in size
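Chicken DT40 Tdp1-/- cells stably complemented with human TDP1 were seeded at 400 cells/well in medium containing 20 nM camptothecin, exposed to pin-transferred compounds, and grown at 37 °C for at least 48 hr. Viability was read as ATP luminescence.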
Starred values were filed as active, the others as inactive; ? = inconclusive; . = not tested or not shown; [ ] = remark or other dose. Calls come from the whole dose curve; as a rule, active = well fitted curve in the direction sought with a large enough effect; inconclusive = small, poorly fitted or top-dose-only effect, or another doubt; inactive = no such curve, though single readings can be large; an effect the other way counts as inactive or inconclusive. % is set by controls: 0 for no effect and ±100 for the full control effect; potency is the fitted concentration of half-maximal effect.

SMILES	12-LOX inh	ELG1 repair inh	DT40 TDP1 no CPT	VP16 counter	RORg inh	DT40 TDP1 CPT
O=S1(=O)CC(N2CC=CC2)CN1Cc1cn(Cc2cccc(Cl)c2)nn1 (stereo not drawn)	-55.8%	.	-4.5%	.	.	-0.1%
CCCSc1nnc(NC(=O)Nc2ccc(F)cc2)s1	0.0%	17.9%	20.6µM*	.	4.1%[0.365 µM]	20.6µM*
CC(=O)c1cccc(-c2cnc3c(NC=O)cc(-c4ccccc4)cn23)c1	5.2%	.	20.6µM*	.	.	?
COc1ccc(CN2C[C@@H](CO)[C@H](C3CCN(C(C)=O)CC3)C2)cc1OC	35.6%	.	.	.	.	.
OC(c1ncc(-c2ccccc2)o1)C(F)(F)F (stereo not drawn)	-25.3%	.	.	.	.	.
C=CCc1c(C)nc(C)nc1N/N=C/c1ccccc1O	19.1%	?	23.1µM*	5.01µM*	?	25.9µM*
O=C(Cc1ccccc1)Nc1ccc(N2CCOCC2)cc1	-5.5%	?	-2.2%	-14.2%	19.3%	14.5%
NC(CCc1ccccc1)c1csc(Nc2ccc(C(=O)c3ccccc3)cc2)n1 (stereo not drawn)	?	.	18.4µM*	.	.	16.4µM*
COc1cc(C(C)=O)ccc1OCc1cccc(C#N)c1	-23.4%	.	.	.	.	.
COc1ccc(-c2cc(C(=O)NCCN3CCOCC3)c3ccccc3n2)cc1OC	-29.1%	-13.2%	?	-3.6%	-16.8%	7.6%
O=C(CCC1CCCN(C(=O)C2=CCCC2)C1)N1CCN(c2ccccn2)CC1 (stereo not drawn)	-10.9%	10.1%	23.1µM*	6.1%	27.5%	-21.3%
O=C(CC1SC(=Nc2ccc(OC(F)F)cc2)N(CCN2CCOCC2)C1=O)Nc1ccccc1 (stereo not drawn)	-12.8%	-6.4%	?	-12.4%	?	16.4µM*
Cc1cc(S(=O)(=O)NC2CCCCC2)ccc1-n1cnnn1	-0.2%	1.5%	-26.7%	-5.7%	38.8%	-0.5%
O=C(NCc1ccc(F)c(F)c1)C1Cc2c(-c3ccc4c(c3)OCO4)ccnc2O1 (stereo not drawn)	-0.7%	.	2.91µM*	.	.	2.31µM*
Cc1cccc(N2C(=O)CSC23C(=O)N(CC(=O)NCc2ccccc2Cl)c2ccccc23)c1 (stereo not drawn)	-14.5%	.	20.6µM*	.	.	?
CCN1CCC(N(Cc2ccc3c(c2)OCO3)C(=O)Nc2ccc(Br)c(C)c2)CC1	?	.	16.4µM*	.	.	?
OC(c1ccccc1)c1ncc(-c2ccc(Cl)cc2)[nH]1 (stereo not drawn)	2.5%	.	-9.9%	.	.	-3.5%
N#Cc1ccc(C(=O)Nc2ccc3c(c2)N(C2CCCC2)C(=O)c2ccccc2S3)cc1	-9.6%	.	18.4µM*	.	.	23.1µM*
COc1ccc2cc3c(N)nn(C(=O)C4CCC(C(C)(C)C)CC4)c3nc2c1 (stereo not drawn)	12.3%[57.4 µM]	1.84µM*	18.4µM*	?	?	9.2µM*
Cc1ccccc1-c1cc2nc(NCCCN(C)C)n(C)c(=O)c2s1	-21.9%	.	?	.	.	?
O=C(O)c1ccc(N/N=C/c2c(F)cccc2Cl)cc1	66.3%	?	23.3%	0.708µM*	2µM*	-0.8%
S=c1[nH]nc(COc2ccc(Cl)cc2)n1-c1ccccc1	?	2.3%	?	3.16µM*	3.98µM*	-27.2%
O=C(Nc1nc2ccccc2n1Cc1ccccc1)c1ccc(COc2ccccc2[N+](=O)[O-])o1	17.8%	-11.4%	?	?	?	?
Cc1ccc(-n2nc3n(c2=O)CCN([S+](C)(=O)[O-])C3)cc1	30.2%[176 µM]	.	.	.	.	.
CN1CC(=O)N(c2ccccc2F)Cc2c(NCc3ccccn3)ncnc21	52.2%	.	.	.	.	.
SMILES	12-LOX inh	ELG1 repair inh	DT40 TDP1 no CPT	VP16 counter	RORg inh	DT40 TDP1 CPT
COCCNc1nc(NCCN2CCNC2=O)c2sccc2n1	0.3%	.	-4.7%	.	.	-21.3%
CCN1CCC2(CC1)N=C(c1ccc(F)cc1)C(=S)N2	?	-15.1%	-2.5%	-4.3%	12.6µM*	0.1%
O=C(/C=C/c1ccco1)OCc1nnc(-c2ccc(Cl)cc2)o1	44.7µM*	12.2%	-8.8%	-7.3%	15.7%	6.8%
COc1cc(C)c(C)cc1S(=O)(=O)N1CCN(c2c(C)cccc2C)CC1	-16.6%	.	.	.	.	.
COc1ccc(OC)c(NC(=O)Cn2nc3c(cc2=O)CCCCC3)c1	24.3%	.	.	.	.	.
CCOC(=O)c1c(C)oc(NC(=O)c2cc(-c3ccc(OC)cc3)on2)c1C#N	31.8%	.	.	.	.	.
O=C(CCN1CCCC1Cc1ccccc1)c1ccc2c(c1)OCCO2 (stereo not drawn)	11.7%	.	2.31µM*	5.62µM*	5.01µM*	2.59µM*
